tim10-1 inh = tim10-1 yeast growth inhibition | 330,000 compounds, 2.2% hits | AID 463190 | S. cerevisiae tim10-1 ts strain growth, BacTiter-Glo, 24 h | inhibition, % at 20 µM;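 active = inhibition of at least 40%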;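 also: mutant grown at 25 °C; 0% = DMSO wells with yeast and 100% = wells holding no yeast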
TIM10 inh = TIM10 yeast growth inhibition | inhibition, % at 10 µM | 330,000 compounds, 1.4% hits | S. cerevisiae TIM10 strain growth, BacTiter-Glo luminescence, 24 h;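 active = inhibition of 40% or more at the single tested concentration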;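 also: wild-type TIM10 isogenic control strain grown at permissive 25 °C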
SKKanGAS inh = inhibitors of SKKanGAS S. pyogenes growth in kanamycin (SK-promoter or general growth effect); 300,000 compounds, 1.3% hits; inhibition, % at 7.5 µM; BacTiter-Glo, 6 h; AID 1662;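 active = mean replicate score, as percent of positive control median, at least 50; inconclusive = mean below 50 but one replicate at or above 50; inactive = mean and every replicate below 50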;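 also: strain carries kanamycin resistance gene driven by streptokinase promoter and grows in 40 µg/ml kanamycin; loss of luminescence reflects streptokinase promoter inhibition or plain growth inhibition; 0% = median of DMSO wells and 100% = positive control at its reference dose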
ATG4B inh = inhibitors of human ATG4B cysteine protease; AID 504462; Q9Y4P1; ATG4B cleavage of LC3-PLA2, NBD-HPC fluorescence, 1 h; 340,000 compounds, 0.51% hits; inhibition, % at 8.33 µM; in the data active = inhibition above about 40%
Target sequence (Q9Y4P1 whole entry, looked up): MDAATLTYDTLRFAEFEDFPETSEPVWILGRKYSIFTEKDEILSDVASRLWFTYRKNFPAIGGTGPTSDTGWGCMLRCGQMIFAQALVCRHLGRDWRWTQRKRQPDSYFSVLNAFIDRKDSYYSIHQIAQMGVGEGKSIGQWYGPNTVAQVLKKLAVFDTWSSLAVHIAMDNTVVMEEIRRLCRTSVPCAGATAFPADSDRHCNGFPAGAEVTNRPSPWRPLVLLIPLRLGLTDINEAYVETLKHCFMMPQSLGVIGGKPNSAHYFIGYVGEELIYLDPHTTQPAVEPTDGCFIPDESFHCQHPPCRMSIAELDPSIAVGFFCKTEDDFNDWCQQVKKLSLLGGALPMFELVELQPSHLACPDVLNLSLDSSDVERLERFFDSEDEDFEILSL
tim23-1 inh = tim23-1 yeast growth inhibition; S. cerevisiae tim23-1 growth, BacTiter-Glo luminescence, 24 h; inhibition, % at 20 µM; 330,000 compounds, 1.3% hits;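 active = growth inhibition of the mutant yeast at or above 50%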;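 also: temperature-sensitive mutant grown at 25 °C; plate controls were DMSO-treated mutant yeast for no effect and medium wells lacking yeast for full effect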
PfHsp90 set2 = reduces growth (ATP signal) of yeast expressing P. falciparum Hsp90; S. cerevisiae expressing PfHsp90, BacTiter-Glo ATP, 48 h; yeast lacking PDR1 and PDR3 efflux regulators; inhibition, % at 9.4 µM; 310,000 compounds, 0.32% hits; AID 504621;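 active = every replicate shows inhibition above about 80%, whatever the replicate mean, limit read from the data; inconclusive = mean inhibition reaches the set limit but some replicate falls short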;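 also: 0% = DMSO neutral controls and 100% = 20 µM radicicol positive controls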
tim10-1 confirm = confirmation of tim10-1 mutant yeast growth inhibitors. shares compounds with tim10-1 inh. S. cerevisiae tim10-1 ts strain growth, BacTiter-Glo, 24 h. inhibition, % at 20 µM. 7,400 compounds, 56% hits;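 active = inhibition of yeast growth at or above a set limit in either of two repeat tests at 20 µM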;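 also: tim10-1 mutant grown at permissive 25 °C to find synthetic lethal compounds; 0% = DMSO yeast wells and 100% = medium wells without yeast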
tim10 confirm = confirmation of TIM10 yeast growth inhibitors. shares compounds with TIM10 inh. AID 463215. 4,600 compounds, 63% hits. inhibition, % at 10 µM. S. cerevisiae tim10 strain growth, BacTiter-Glo luminescence, 24 h;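 active = inhibition of yeast growth at or above a set limit in either of two replicates at 10 µM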;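 also: this counterscreen used the strain with wild-type TIM10; 0% = yeast with DMSO and 100% = medium wells lacking yeast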
tim23-1 confirm = confirmation of tim23-1 mutant yeast growth inhibitors; S. cerevisiae tim23-1 growth, BacTiter-Glo luminescence, 24 h; inhibition, % at 20 µM; 4,400 compounds, 83% hits; shares compounds with tim23-1 inh;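 active = inhibition above about 39% in either of two replicate wells at 20 µM, limit read from the data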;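 also: temperature-sensitive tim23-1 mutant grown at 25 °C; 0% = DMSO wells with yeast and 100% = medium wells without yeast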
Numbers without * were called inactive; ? = inconclusive; . = no result shown. An excerpt weighted towards active compounds, which were near 4.7% of everything screened.

SMILES | tim10-1 inh | TIM10 inh | SKKanGAS inh | ATG4B inh | tim23-1 inh | PfHsp90 set2 | tim10-1 confirm | tim23-1 confirm | others
Cc1nc2ccc(NC(=O)c3ccc(N4C(=O)CCC4=O)cc3)cc2s1 | -5 | -17 | 2 | 0 | -6 | . | . | .
O=[N+]([O-])c1ccc(Nc2ccccc2)c2nonc12 | 49* | 45* | 4 | 2 | 60* | -13 | 37* | 67* | tim10 confirm=39*
COCc1cc(C)nc(SCC[N+](C)(C)CC(=O)c2ccc(Br)cc2)c1C#N | 2 | -13 | 3 | 2 | 7 | . | . | .
CCCCCCCCCCCCCCCC[n+]1cccc(C(=O)N(CC)CC)c1 | 96* | 25 | 92* | 6 | 60* | 107* | 94* | 79*
CN1CCN(c2ccc(NC(=O)c3cccc(OCc4ccccc4)c3)cc2)CC1 | -20 | -22 | -3 | 6 | -81 | 53 | . | .
Cc1ccc(N(C)S(=O)(=O)c2cccc(C(=O)Nc3nc4ccccc4[nH]3)c2)cc1 | 41* | 34 | ? | -8 | 56* | -17 | 42* | 53*
O=C(NC1=NCCS1)c1cc(-c2ccc(F)cc2)nc2ccccc12 | 50* | 51* | 1 | -8 | 59* | -5 | 51* | 60* | tim10 confirm=-8
COc1ccc(C(=O)NN=C(Cc2ccccc2)Cc2ccccc2)cc1OC | 16 | 14 | -5 | -8 | 16 | 7 | . | .
S=C(Nc1cccc2ccccc12)NN1CCCCCC1 | . | . | . | -14 | . | . | . | .
CC1=C(CC(=O)c2ccccc2)C(=O)c2ccccc2C1=O | 48* | 33 | 44 | 28 | 64* | . | 42* | 69*
COc1ccc(-c2nnc(N3CCCCC3)c3ccccc23)cc1 | 51* | 29 | -7 | 7 | 60* | -8 | 47* | 55*
COc1ccc(C2CC(c3ccccc3)=NN2C(=S)Nc2ccccc2)cc1 (stereo not given) | 26 | 29 | -7 | -7 | 19 | 16 | . | .
Nc1c(S(=O)(=O)c2ccccc2)c2nc3ccccc3nc2n1CCN1CCOCC1 | 13 | 10 | 5 | -11 | 3 | . | . | .
C=CCN1c2ccccc2C(=O)C(C)S1(=O)=O (stereo not given) | -5 | 1 | . | . | 26 | -12 | . | .
C/C(=N/Nc1nc(-c2ccccc2)cc(-c2ccc(F)cc2)n1)c1cccc(N)c1 | 46* | 52* | 15 | -31 | 55* | -25 | 44* | 53* | tim10 confirm=0
CC(C)C(=O)Nc1ccc(C(=O)NNC(=S)NC(=O)c2ccccc2[N+](=O)[O-])cc1 | 33 | -2 | 2 | -9 | 7 | . | . | .
O=C(NCc1ccc2c(c1)OCO2)c1ccccc1 | 8 | -6 | 2 | 3 | 10 | -26 | . | .
CCCCC(=O)Oc1c(S(=O)(=O)c2ccc(C)cc2)c(C)nn1C(C)(C)C | 24 | 28 | 6 | 5 | 46 | -6 | . | .
Cc1cccc2c1N(CCOc1ccccc1Cl)C(=O)C2=O | 51* | 27 | 13 | 8 | 56* | 27 | 19 | -30
Cc1ccc(C)c(/C=C2\N=C(c3ccccc3F)OC2=O)c1 | 40* | 46* | 0 | -3 | 53* | 0 | 57* | 54* | tim10 confirm=53*
C=C[C@H]1CN2CC[C@H]1C[C@H]2[C@H](O)c1ccnc2ccc(OC)cc12 | 1 | 1 | -10 | 2 | -7 | 13 | . | .
N#C/C(=C\c1cccc([N+](=O)[O-])c1)C(=O)NCC1CCCO1 (stereo not given) | 57* | 57* | -6 | -7 | 77* | 7 | 52* | 72* | tim10 confirm=45*
FC(F)C(F)(F)c1cc(-c2ccc(Cl)cc2)n[nH]1 | 52* | 22 | 4 | 6 | 52* | . | 42* | 41*
Cc1c(N2C(=O)c3cccc4cccc(c34)C2=O)c(=O)n(-c2ccccc2)n1C | 8 | 4 | 4 | -1 | 12 | 21 | . | .

Source: PubChem
